Screening data: PubChem, National Center for Advancing Translational Sciences (NCATS)
TRHR enhancer = allosteric enhancers of human TRH receptor. P34981. TRHR cells, fluo-8 calcium fluorescence, EC20 TRH enhancement. enhancement, % at 2 µM. actives 0.66% (n = 360,000); in the data active = enhancement above about 30%
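Enhancer read-out: after compound pinning and an initial kinetic agonist-mode read, an EC20 of TRH (10 nM final) was injected and fluo-8 calcium signal (Ex 480/Em 530) followed at 1 s/cycle for 100 cycles in TRHR-expressing cells.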
D1 antag = blocks dopamine activation of the human D1 receptor. activity change, negative = inhibition, % at 10 µM. HEK293 TREx D1 cells, calcium flux, dopamine EC80; stronger effect = lower value. P21728. actives 3.2% (n = 360,000); in the data active = activity change below about -30%
Target sequence (P21728 whole entry, looked up): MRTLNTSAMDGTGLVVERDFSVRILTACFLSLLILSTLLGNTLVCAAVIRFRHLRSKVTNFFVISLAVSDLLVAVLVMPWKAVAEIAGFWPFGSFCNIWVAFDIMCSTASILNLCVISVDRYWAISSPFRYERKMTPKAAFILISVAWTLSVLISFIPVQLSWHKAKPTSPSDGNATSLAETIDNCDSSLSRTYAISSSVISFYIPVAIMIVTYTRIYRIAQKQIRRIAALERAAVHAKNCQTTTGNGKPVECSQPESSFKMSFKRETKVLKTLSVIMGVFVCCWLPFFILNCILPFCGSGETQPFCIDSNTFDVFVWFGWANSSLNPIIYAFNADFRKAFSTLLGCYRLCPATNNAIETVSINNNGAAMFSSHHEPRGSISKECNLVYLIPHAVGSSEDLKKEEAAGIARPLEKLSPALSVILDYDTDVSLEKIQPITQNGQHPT
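Antagonism measured as reduced calcium response to an EC80 dopamine addition following 180 s compound pre-read; cells were inducible HEK293 Trex D1 plated overnight at 30 C, read kinetically at 1 cycle/sec.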
D1 PAM = enhances dopamine response at the human D1 receptor | actives 0.036% (n = 360,000) | potentiation, % at 10 µM | HEK293 TREx D1 cells, calcium flux, dopamine EC20 potentiation | AID 504651; in the data active = potentiation above about 30%
TRHR ag = TRH receptor (human) agonism; P34981; TRHR cells, calcium flux fluo-8, FDSS agonist mode; actives 0.18% (n = 360,000); activation, % at 2 µM
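Agonist-mode FDSS calcium read (Ex 480/Em 530, 1 s cycles) in 1536-well TRHR cells with fluo-8 dye, after 10-cycle baseline and 23 nL compound addition; TRH at EC20 (10 nM final) added afterwards for the enhancer phase.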
D1 ag = activates the human D1 dopamine receptor | HEK293 T-REx D1 cells, calcium flux, agonist mode | actives 1% (n = 360,000) | activation, % at 2 µM | AID 504660 | P21728
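Inducible HEK293 T-REx D1 cells, force-coupled to calcium signalling, were plated at 4000 cells/well with tetracycline and held overnight at 30 C. After no-wash calcium dye loading, compound-evoked calcium rise over 180 s flagged agonists.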
Each line names hits and unclear results; the compound was inactive in the other large screens. Only some compounds are listed: those with a hit (about 4.7% of all), similar ones and a draw of the others. Rule as the data show it, unless noted: active = activation above about 30%; inactive = the rest.

CCOc1ccccc1CNC(=O)C1CCN(c2nn3cc(-c4ccc(F)cc4)nc3s2)CC1	none
Cc1cc(C)n2nc(SCN3C(=O)c4ccccc4C3=O)nc2n1	D1 antag -32.9
Nc1c(-c2ccccc2)cc[nH]c1=O	none
COc1ccccc1-c1ccc(SCc2ccccc2F)nn1	D1 antag -40
COCc1[nH][nH]c(=O)c1C=Nc1ccc(OC(F)(F)F)cc1	D1 antag -33
O=C(NC1=NCCS1)c1cccc(S(=O)(=O)N2CCOCC2)c1	TRHR enhancer 31.7
COC(=O)[C@@]12CCCN1[C@H](c1ccc(-c3ccc(F)cc3)cc1)[C@H]1C(=O)N(C)C(=O)[C@H]12	D1 antag -44
O=C(NC(=O)N1CCN(c2cccc(Cl)c2)CC1)c1ccc(Cl)cc1	D1 antag -37
CCCN1CC=C2C(C#N)=C(N)C(C#N)(C#N)C(c3cccc(OC)c3OC)C2C1 (stereo unspecified)	D1 ag 34
O=[N+]([O-])c1ccc(OCCCCCN2CCOCC2)cc1	none
CSc1ccccc1NC(=O)CSc1nnc(CNC(=O)c2ccccc2F)n1C	D1 ag 48 (no result: D1 PAM)
COc1cccc(-c2nc3c(C#N)c[nH]n3c2NC2CCCCC2)c1	D1 antag -37
O=C(CCC(=O)N1Cc2ccccc2Oc2ncccc21)NCc1ccccc1Cl	none
CC(C)CCN1C(=O)N(c2ccccc2)C(=O)C1CC(=O)Nc1ccc(Cl)cc1 (stereo unspecified)	none
COC(=O)CN(c1ccccc1C)S(C)(=O)=O	D1 antag -37.9
NS(=O)(=O)c1ccc(NC(=O)COC(=O)C2CCCCC2)cc1	none
O=C(COC(=O)CCC1CCCC1)Nc1ccc(F)cc1	none (no result: D1 PAM)
Cc1c(Cl)cccc1NC(=S)NCc1ccccc1Cl	none
COC(=O)c1scc(C#N)c1N/N=C(\C#N)S(=O)(=O)c1ccc(Cl)cc1	D1 antag -32.4
CCc1ccccc1NC(=O)CN1C(=O)CCn2nc(-c3cccn3C)cc21	none
Cc1cc(C)c(C(=O)COC(=O)CCn2c(C)csc2=O)cc1C	none
CC(C)/C=C1\CC/C(=C\c2ccc(N(C)C)cc2)C1=O	D1 antag -31, TRHR ag 94, D1 ag 243
COc1cccc(-n2c(=O)c3sccc3n(Cc3cc(=O)n4cc(Cl)ccc4n3)c2=O)c1	D1 antag -31.9
Cn1nc(C(=O)Nc2ccc(F)c(Cl)c2)c2c1-c1ccccc1S(=O)(=O)C2	none
O=C(NCCCN1CCN(c2ccccc2F)CC1)c1ccc2nc(Cc3ccccc3)oc2c1	D1 antag -49
C/C(=N\NC(=O)c1cc2ccccc2cc1O)c1ccc(C)o1	none
Cc1ccccc1-c1noc(-c2ccc(NC3CCCC3)c([N+](=O)[O-])c2)n1	none
CC(=O)N1CCc2cc(Br)cc(S(=O)(=O)N3CCN(c4cc(C)ccc4C)CC3)c21	none
CC(Sc1nnnn1C1CC1)C(=O)N1CC(=O)Nc2ccccc21 (stereo unspecified)	D1 antag -32
CCc1ccccc1NC(=O)CSC1=Nc2ccccc2C2=NC(Cc3ccccc3)C(=O)N12 (stereo unspecified)	none
CC1CCN(CCCOc2ccc(Br)cc2Cl)CC1	D1 antag -67.9, D1 ag 51.6
O=C(c1ccoc1)N1CCC2(CC1)Oc1ccc(Cl)cc1C(=O)C21CC(c2cccnc2)=NO1 (stereo unspecified)	D1 antag -100
COC(=O)c1cc(=O)n(CCc2ccc(OC)cc2)c(=Nc2ccc(F)c(Cl)c2)s1	D1 antag -60
CC1=CC(C)(C)NC(=S)N1c1ccc(C)c(C)c1	D1 antag -30.8, D1 ag 59.6
O=C(NCc1ccc(F)cc1)C1CCN(c2ncnc3c2nc2n3CCCCC2)CC1	none
CCOc1ncccc1C(=O)OCC(=O)Nc1ccc(S(=O)(=O)N2CCOCC2)cc1	none
C#CCOCCOCCOCCNc1nc(N2CCN(C(=O)CCCCCCCCCCNC(=O)Cn3cc(CCCCCN)nn3)CC2)nc(N2CCN(C(=O)CCCCCCCCCCNC(=O)Cn3cc(C[C@@H](C)O)nn3)CC2)n1	D1 PAM 43
C=Cc1ccc(Cn2c(SCC(=O)N3CCN(c4ccc(F)cc4)CC3)nc3ccccc32)cc1	none
CCc1nc(SCC(=O)N2CCOCC2)c2c(=O)n(C)c(=O)n(C)c2n1	none
COC(=O)Nc1ccc(Cc2ccncc2)cc1	none
O=C1C2CC=CCC2C(=O)N1c1ncn[nH]1 (stereo unspecified)	none
O=C(CCN1C(=O)C2C3C=CC(C3)C2C1=O)Nc1nccs1 (stereo unspecified)	D1 antag -63.8
COC(=O)c1ccc(NC(=O)c2cc3cc4ccc(OC)c(Cl)c4nc3s2)cc1	none
Cc1ccc(C2=NS(=O)(=O)N(C)C(C(=O)NCc3cccs3)=C2)cc1	none
OC1CCCN(CC(O)COc2ccc(-c3ccccc3)cc2)C1 (stereo unspecified)	D1 ag 30.4
COc1cccc(CN(Cc2cccnc2)S(=O)(=O)c2ccc(-n3cnnn3)c(C)c2)c1	D1 antag -32
CCN(CC(=O)NCc1ccc(F)cc1)Cc1nc2ccccc2c(=O)[nH]1	none
CC(=O)N1N=C(c2ccccc2)CC1c1cccs1 (stereo unspecified)	none
COC(=O)c1ccc(NC(=O)CC2C(=O)N(c3ccccc3)C(=O)N2Cc2ccco2)cc1 (stereo unspecified)	none
FC(F)(F)c1cccc(NC(=S)NCC2COc3ccccc3O2)c1 (stereo unspecified)	D1 antag -35
COc1ccc(C2=CC(c3ccc(F)cc3)n3nnnc3N2)cc1 (stereo unspecified)	none
CC1=C(OC(=O)c2ccccc2)C(C)(C)C(c2ccccc2)OC1=O (stereo unspecified)	D1 antag -38
COc1cccc(OCc2nc3ccccc3n2C)c1	none
FC(F)(F)c1cc(-c2cccc(Br)c2)nc2ncnn12	none
O=C(Nc1ccccc1)c1ccccc1NC(=O)[C@H]1CCCC[C@H]1C(=O)O	none
Clc1ccc(CCNC(c2ccc(Cl)cc2)c2nnc(-c3ccccc3)o2)cc1 (stereo unspecified)	D1 ag 35.4
Cn1nc(C(F)(F)F)c(-c2ccc(F)cc2)c1NC(=O)c1ccco1	none
O=C(COC(=O)c1ccc(S(=O)(=O)N2CCCCC2)cc1)Nc1ccccc1	D1 ag 34 (no result: D1 PAM)
Cc1nc2nc(NCc3cccc(Cl)c3)[nH]n2c(=O)c1Cc1ccccc1	none
CCC(C)C(NC(=O)c1ccccc1NC(=O)c1ccco1)C(=O)NNC(=O)c1ccc(OC)cc1 (stereo unspecified)	D1 antag -63
O=C(NCCCN1CCN(c2ccc(F)cc2)CC1)Nc1ccc(Cl)cc1	D1 antag -77, D1 ag 69
Nc1c(-c2nc(-c3ccccc3)cs2)c2ccccn2c1C(=O)c1ccc2c(c1)OCO2	D1 ag 35
COc1cc(NC(=O)NCCn2nnc3cc(S(=O)(=O)N(C)C)ccc32)cc(OC)c1	none
